Laboratory results reported in PubChem BioAssay AID1159580 (chemical genetic matrix, 2015).
“And” between values parts separate entries of the source, which are not always exact repeats. Equal entries are not always repeated. Out of some 5,500 compounds screened, about 2,000 (36%) were called active. Not shown: some 18% with an inconclusive outcome. No stated cut-off is given here; in the data, active means normalized growth mostly below about 0.91 (no sharp cut-off); inconclusive means no clear call, values can overlap the other calls; inactive means mostly above about 0.92. The list shows a part of the results.

Assay: chemical genetic growth profiling, strain panel (AID 1159580);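 further: tested at 20 µM; growth read once vehicle control cultures reached saturation at 30 °C; 1 = growth at the plate median or of vehicle wells; lower values mean less growth of the strain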
Conditions: S. cerevisiae deletion strains, growth OD

Measured: normalized growth

C[C@]12CCC3c4ccc(OS(=O)(=O)O)cc4CCC3C1CC[C@H]2O (some centres undefined)
inactive: locus YAL013W, strain DEP1, active compounds read low 0.998 | locus YAL021C, strain ccr4, active compounds read low 0.986 | locus YAL026C, strain drs2, active compounds read low 0.973 | locus YAL030W, strain snc1, active compounds read low 1 | locus YBL061C, strain skt5, active compounds read low 0.969 | locus YBR009C, strain hhf1, active compounds read low 1.04 | locus YBR021W, strain FUR4, active compounds read low 0.983 | locus YBR023C, strain chs3, active compounds read low 0.966 | locus YBR171W, strain sec66, active compounds read low 0.983 | locus YBR229C, strain ROT2, active compounds read low 0.988 | locus YBR231C, strain swc5, active compounds read low 0.993 | locus YBR279W, strain paf1, active compounds read low 0.978 | locus YCL011C, strain gbp2, active compounds read low 0.961 | locus YCL016C, strain dcc1, active compounds read low 0.948 | locus YCL029C, strain bik1, active compounds read low 0.99 | locus YCL061C, strain MRC1, active compounds read low 0.975 | locus YCL069W, strain vba3, active compounds read low 0.985 | locus YCR088W, strain abp1, active compounds read low 0.983 | locus YDL005C, strain med2, active compounds read low 0.984 | locus YDL035C, strain GPR1, active compounds read low 0.991 | locus YDL040C, strain nat1, active compounds read low 0.985 | locus YDL074C, strain BRE1, active compounds read low 1.02 | locus YDL101C, strain DUN1, active compounds read low 0.996 | locus YDL134C, strain PPH21, active compounds read low 0.978 | locus YDL185W, strain tfp1, active compounds read low 0.99 | locus YDL192W, strain arf1, active compounds read low 0.987 | locus YDR001C, strain nth1, active compounds read low 0.974 | locus YDR069C, strain doa4, active compounds read low 0.981 | locus YDR101C, strain arx1, active compounds read low 0.988 | locus YDR137W, strain rgp1, active compounds read low 0.955 | locus YDR150W, strain NUM1, active compounds read low 0.997 | locus YDR159W, strain sac3, active compounds read low 0.984 | locus YDR162C, strain NBP2, active compounds read low 0.986 | locus YDR195W, strain ref2 0.97 | locus YDR297W, strain sur2, active compounds read low 0.986 | locus YDR318W, strain mcm21, active compounds read low 0.986 | locus YDR334W, strain swr1, active compounds read low 0.968 | locus YDR335W, strain msn5, active compounds read low 0.968 | locus YDR388W, active compounds read low 0.986 | locus YDR392W, strain spt3, active compounds read low 0.907 | locus YDR502C, strain sam2, active compounds read low 0.986 | locus YEL003W, strain gim4, active compounds read low 1 | locus YEL037C, strain rad23, active compounds read low 0.989 | locus YEL061C, strain CIN8 (second series), active compounds read low 0.981 | locus YEL061C, strain CIN8, active compounds read low 0.996 | locus YER015W, strain faa2, active compounds read low 0.986 | locus YER016W, strain bim1, active compounds read low 0.942 | locus YER110C, active compounds read low 0.978 | locus YER111C, strain swi4, active compounds read low 0.965 | locus YER155C, strain BEM2 (second series), active compounds read low 1 | locus YER155C, strain BEM2, active compounds read low 0.994 | locus YER167W, strain BCK2, active compounds read low 0.987 | locus YFR010W, strain ubp6, active compounds read low 0.998 | locus YGL078C, strain dbp3, active compounds read low 0.986 | locus YGL086W, strain mad1, active compounds read low 0.988 | locus YGL167C, strain pmr1, active compounds read low 0.973 | locus YGL173C, strain kem1, active compounds read low 0.999 | locus YGL227W, strain vid30, active compounds read low 0.981 | locus YGL240W, strain doc1, active compounds read low 1.01 | locus YGL248W, strain PDE1, active compounds read low 0.997 | locus YGL253W, strain hxk2, active compounds read low 0.953 | locus YGR078C, strain PAC10, active compounds read low 1.01 | locus YGR135W, strain pre9, active compounds read low 0.96 | locus YGR229C, strain SMI1, active compounds read low 1.01 | locus YGR252W, strain gcn5, active compounds read low 0.997 | locus YHR013C, strain ard1, active compounds read low 0.92 | locus YHR027C, strain rpn1, active compounds read low 0.965 | locus YHR030C, strain SLT2, active compounds read low 0.99 and 0.957 | locus YHR079C, strain IRE1 (second series), active compounds read low 0.986 | locus YHR079C, strain IRE1, active compounds read low 0.959 | locus YHR094C, strain hxt1, active compounds read low 0.987 | locus YHR129C, strain ARP1, active compounds read low 0.988 | locus YHR142W, strain chs7, active compounds read low 0.951 | locus YHR200W, strain rpn10, active compounds read low 0.987 | locus YIL066C, strain RNR3, active compounds read low 0.984 | locus YIL073C, strain SPO22, active compounds read low 0.954 | locus YIL125W, strain kgd1, active compounds read low 0.988 | locus YIR030C, strain dcg1, active compounds read low 0.992 | locus YJL092W, strain hpr5, active compounds read low 0.978 | locus YJL095W, strain BCK1 (second series), active compounds read low 0.969 | locus YJL095W, strain BCK1, active compounds read low 1.02 and 0.969 | locus YJL115W, strain asf1, active compounds read low 0.947 | locus YJL129C, strain trk1, active compounds read low 0.911 | locus YJL134W, strain LCB3, active compounds read low 0.993 | locus YJL154C, strain vps35, active compounds read low 0.976 | locus YJL164C, strain tpk1, active compounds read low 0.983 | locus YJL166W, strain qcr8, active compounds read low 0.998 | locus YJL168C, strain set2, active compounds read low 1 | locus YJL187C, strain SWE1 (second series), active compounds read low 1.01
